This is one part of a sample in which hits are shown more often than they occur.
AmpC inh detg – inhibitors of E. coli AmpC beta-lactamase with detergent; 370,000 compounds, 0.041% hits; AmpC hydrolysis of nitrocefin, absorbance 480 nm, 0.01% Triton; AID 485294; Potency, µM (doses to about 114 µM), for the others: top-dose activity change, negative = inhibition, usual class: inhibitors; P00811;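 also: potency is read from the fitted curve at half-maximal effect; 0% = no-compound wells and -100% = no-enzyme wells; nearly all actives have a fitted effect of over 25% in size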
Target sequence (P00811 whole entry, looked up): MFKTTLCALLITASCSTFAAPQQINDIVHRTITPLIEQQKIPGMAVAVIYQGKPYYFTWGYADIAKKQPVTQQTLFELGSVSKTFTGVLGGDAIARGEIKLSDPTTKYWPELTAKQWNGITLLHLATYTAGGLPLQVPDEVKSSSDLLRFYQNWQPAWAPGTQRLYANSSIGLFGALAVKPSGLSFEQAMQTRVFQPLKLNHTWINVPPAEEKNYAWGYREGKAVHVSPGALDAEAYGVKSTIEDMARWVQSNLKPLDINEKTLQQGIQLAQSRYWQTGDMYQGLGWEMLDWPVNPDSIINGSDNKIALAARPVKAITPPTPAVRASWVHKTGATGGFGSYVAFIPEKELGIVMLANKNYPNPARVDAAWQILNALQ
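20 mM phosphate pH 7.0 + 0.01% (detergent screen) or 0.0001% Triton X-100; 5.3 nM AmpC reagent; cpd preinc 15 min RT; nitrocefin (800 uM stock) to start; A480 q20 s × 4 min; Activity was normalised to no-enzyme and no-compound control wells.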
CHX counter – counter-screen for Shiga toxin inhibitors: cycloheximide protein synthesis inhibition. cell reporter, cycloheximide protein synthesis inhibition counterscreen. max response, %. 300,000 compounds, 12% hits; in the data active = max response mostly above about 13%, no sharp cut-off; inactive = mostly below about 14%; also: read at 38.3 µM for the half of the compounds with a filed dose; 0% is about no effect
AMA1 RON2 block – inhibitors of Plasmodium falciparum AMA1-RON2 interaction; Potency, µM (series often up to 58.2 µM), inactives show at the highest dose activity change, negative = inhibition, actives largely listed as inhibitors; AlphaScreen AMA1-biotinylated RON2 peptide binding; 360,000 compounds, 0.2% hits; AID 720542;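 also: potency is read from the fitted curve at half-maximal effect; 0% = vehicle wells and -100% = peptide control; nearly all actives have a fitted effect of over 45% in size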
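AMA1 (3D7) with his tag at 25 nM final met compounds first, then biotinylated RON2 peptide at 25 nM; detection used donor plus acceptor beads, 10 µg/mL apiece, read by AlphaScreen after 30 min at room temperature.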
AmpC inh no detg – blocks E. coli AmpC beta-lactamase in detergent-free assay | P00811 | AmpC nitrocefin hydrolysis, absorbance 480 nm, 0.0001% Triton | Potency, µM (highest dose often 57.1 µM), inactives show top-dose activity change, negative = inhibition, most hits filed as inhibitors | 330,000 compounds, 0.52% hits | AID 485341;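 also: potency is read from the fitted curve at half-maximal effect; plate controls were no compound for no effect and no enzyme for full effect; nearly all actives have a fitted effect of over 20% in size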
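AmpC (5.3 nM in the dispensed reagent) in 20 mM phosphate pH 7.0 with 0.01% (detergent screen) or 0.0001% Triton X-100 was preincubated with compounds for 15 min at room temperature. Nitrocefin was then added from an 800 uM solution, and hydrolysis was followed at 480 nm.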
Shiga inhibitor – Shiga toxin inhibition | Vero cells, Shiga toxin protein synthesis inhibition reporter | inhibition, % at 38.7 µM | 290,000 compounds, 9.2% hits | AID 2315; in the data active = inhibition mostly above about 28%, no sharp cut-off; inactive = mostly below about 43%; also: 0% is about no effect
SARS PLpro yeast – inhibitors of SARS-CoV papain-like protease in yeast | 330,000 compounds, 0.19% hits | S. cerevisiae expressing SARS-CoV PLpro, growth rescue | Potency, µM (series often up to 32.9 µM), for the others: at the highest dose activity, positive = growth rescue, usual class: activators; calls by dose curve; also: potency is read from the fitted curve at half-maximal effect; 0% is about no effect; nearly all actives have a fitted effect of over 55% in size
* = called active by the depositor; ? = inconclusive; . = no result shown; ! = a repeat was not active; [ ] = another dose, or the depositor's remark. Unless noted, calls follow the shape of the dose curve; as a rule, active = well fitted curve in the direction sought with a large enough effect; inconclusive = small, poorly fitted or top-dose-only effect, or another doubt; inactive = no such curve, though single readings can be large; an effect the other way counts as inactive or inconclusive.

SMILES | AmpC inh detg | CHX counter | AMA1 RON2 block | AmpC inh no detg | Shiga inhibitor | SARS PLpro yeast
N#Cc1cccc(NC(=O)CSc2ccccc2)c1 | -3.2% | 9.1* | 10.3% | -23.8% | 2.5 | -8.4%
COc1cccc(NC2=Nc3cccc4cccc2c34)c1 | ? | 21.4* | -28.9% | -5.2% | 23.8 | 10.0%
COc1ccccc1-c1cnc2c(c1)C(=O)N([C@@H](C)CO)C[C@H](C)[C@H](CN(C)C)O2 | . | . | 12.3% | . | . | .
O=C(CCS(=O)(=O)c1cc(Br)cc2c1N(C(=O)C1CC1)CC2)NCc1ccco1 | 8.7% | 2.6 | 0.0% | -18.1% | -7.4 | 2.1%
COc1cccc(NC(=O)c2cc3cccc(OC)c3o/c2=N\O)c1 | -0.5% | 81.1* | . | 150.7% | 109.4* | -1.7%
CC(=O)Nc1ccc(NC(=O)c2cccc3ccccc23)cc1 | -2.3% | 3.9 | 0.0% | -15.7% | 12.3 | 4.5%
Cc1ccc(OCC(=O)N2CCc3ccccc32)cc1 | -7.4% | 76.4* | -15.8% | -33.9% | 84.0* | -24.9%
CN1CCC(=O)N(CCSc2ccc(Br)cc2)CC1 | 2.8% | 20.8*! | -6.9% | 12.1% | 49.7*! | -1.3%
O=c1c2ccccc2c(-c2ccc(O)cc2)nn1-c1cccc(C(F)(F)F)c1 | 1.7% | -5.2 | -1.9% | 17.8µM* | -4.8 | -87.5%
CCOC(=O)N1CCC(NC(=O)C2CCCN(C(=O)c3cc4sccc4n3C)C2)CC1 (centres undefined) | -13.5% | 1.5 | 9.2% | 0.562µM* | -4.3 | 7.0%
CN(Cc1ccccc1)C(=O)COc1ccc(C(C)(C)C)cc1 | -10.2% | 27.4* | 16.7% | 37.2% | 57.2* | 1.1%
COC(=O)CC1C(=O)NCCN1C(=O)Nc1ccc(Cl)c(Cl)c1 (centres undefined) | 1.6% | -2.9 | -3.1% | 0.8% | -7.7 | 0.3%
O=C(Nc1ccccc1)NC1(C(=O)NCc2cccs2)CCCCC1 | 1.7% | -1.2 | -2.7% | 0.141µM* | 8.6 | 4.5%
CCOC(=O)c1oc2ccc(/C=N/O)c(Cl)c2c1C | 0.2% | 28.7* | 8.6% | 6.5% | 36.8 | -1.1%
O=C(Cc1ccccc1F)Nc1nc(-c2cccs2)cs1 | ? | 36.8* | -1.5% | -40.0% | 49.7* | -16.4%
CC(C)C[C@H]1COCCS(=O)(=O)N1Cc1ccccc1F | . | . | 16.4% | . | . | .
CN(C)S(=O)(=O)c1cccc(-c2nn(-c3ccccc3)cc2/C=C(\C#N)c2nc3ccccc3[nH]2)c1 | -11.7% | 6.0 | 18.3% | -40.2% | -7.8 | -7.6%
O=C(Nc1ccc2c(c1)OCO2)c1ccc(N2CCCC2)c([N+](=O)[O-])c1 | -11.8% | 34.4* | -22.7% | -25.9% | 29.2 | -52.3%
CC1(c2ccc3noc(-c4ccc(F)cc4)c3c2)OCCO1 | 0.0% | 18.5* | 2.4% | -15.7% | 72.4 | -0.8%
O=C(c1nc2ccccc2s1)N1CCN(c2ccccn2)CC1 | ? | 20.7* | 4.4% | -11.4% | 28.7* | -3.0%
CN(CC(=O)Nc1cccnc1)S(=O)(=O)c1cc(Cl)ccc1Cl | ? | -1.1 | -0.6% | -13.8% | -3.5 | -1.8%
Cc1ccc(-c2nn(-c3ccccc3)cc2C(=O)NCCCN2CCOCC2)cc1 | 3.7% | 16.2* | 14.5% | 189.2% | 36.4 | 2.2%
CC(C)Nc1nc(Cl)nc(NC2CCCCC2)n1 | ? | 10.0 | -3.6% | -30.7% | 13.9 | -6.5%
CCOc1ccc(Nc2oc(-c3ccc(COc4ccccc4C)o3)nc2C#N)cc1 | 11.0% | . | . | . | . | .
Cc1ccc(S(=O)(=O)N(C)CC(=O)Nc2ccc(C)cn2)cc1 | ? | . | 5.5% | -15.4% | . | -6.8%
SMILES | AmpC inh detg | CHX counter | AMA1 RON2 block | AmpC inh no detg | Shiga inhibitor | SARS PLpro yeast
O=C(NN=Cc1c(O)ccc2ccccc12)C1CC1 | . | . | 40.8% | . | . | .
Cn1c(CNc2ccccc2O)nc2ccccc21 | -11.6% | 23.4* | 126.6% | -23.5% | 75.7* | -23.3%
O=c1c2ccccc2c(-c2cccc(C(F)(F)F)c2)nn1-c1ccccc1 | 0.3% | -3.8 | 1.5% | -2.5% | -3.6 | 0.5%
Cc1[nH]n(-c2ccccc2)c(=O)c1/C=C1\C=NN=C1c1ccccc1 | -3.5% | 66.9* | -11.5% | 4.7% | 97.8* | -2.0%
CCOc1ccc(-n2c(SCC(=O)NCc3ccco3)nnc2-c2c[nH]c3ccccc23)cc1 | ? | -0.8 | -1.3% | 1.41µM* | 11.6 | 2.7%
O=C(Nc1cccc(NC(=O)c2ccccc2F)c1)c1ccccc1 | -11.7% | 8.9 | -10.1% | -35.7% | 17.0 | 1.0%
C/C(=N\NC(=O)c1cc2ccccc2cc1O)c1cc2ccccc2o1 | 3.7% | 9.2 | 143.1% | 15.8µM* | 13.6 | -0.5%
O=C(Nc1ccc2c(c1)CN(Cc1ccc(CO)o1)CC2)c1ccc(C(F)(F)F)cc1 | -3.4% | 44.3* | -4.6% | -6.4% | 35.4 | 1.8%
CCc1sc(C(=O)NC2CCN(C)CC2)cc1Br | ? | -1.1 | 4.7% | 49.5% | -2.1 | 10.2%
CCOc1ccccc1NC(=O)c1cc(S(=O)(=O)N2CCN(CC)CC2)ccc1Cl | -4.8% | -1.2 | -6.5% | 68.4% | -20.6 | -3.2%
CCCCN1C(=O)C(O)=C(C(C)=O)C1c1ccccc1[N+](=O)[O-] (centres undefined) | -9.4% | 4.0 | -4.5% | -17.0% | -10.3 | -0.7%
O=C(N/N=C/c1c(O)n(C2CCCCC2)c(=S)[nH]c1=O)c1ccccc1 | -12.1% | 22.1 | 98.0% | -30.4% | 47.8* | -2.6%
Oc1ccc2ccccc2c1Br | ? | -1.4 | -0.6% | -18.4% | -10.8 | -1.6%
CCOC(=O)C(NCc1ccc2c(c1)OCO2)(NC(=O)CC)C(F)(F)F (centres undefined) | -1.5% | -10.1 | 0.0% | -3.5% | 3.2 | -0.1%
Cc1ccc(-c2nn(Cc3ccccc3)cc2C(=O)O)cc1 | 2.3% | 7.2 | 0.7% | -17.2% | 10.4 | 0.3%
CCOC(=O)c1c(C)n(C)c2cc(CN(C)C)c(O)c(S(=O)(=O)c3ccccc3)c12 | -8.7% | 23.5* | -7.2% | -13.4% | 36.4 | -0.8%
O=C(Nc1ccc2c(c1)OCO2)Nc1cnccn1 | 0.9% | 26.9* | -4.2% | -23.9% | 58.4* | -3.1%
CC(=O)c1ccccc1NCC(=O)Nc1ccc(C)cc1 | -8.9% | 30.4* | 10.4% | 0.7%[2.29 µM] | 60.8* | -2.5%
COc1ccc(C(=O)C[n+]2ccc3ccccc3c2C)cc1 | 3.2% | 44.6* | 3.0% | 4.8% | 94.5* | -1.8%
O=C(Nc1nnc(C2CC2)s1)C1CC(=O)N(c2ccc3c(c2)OCCO3)C1 (centres undefined) | -3.4% | 31.2* | -8.0% | -12.5% | 30.7* | 11.9%
CC(C)CNS(=O)(=O)c1ccc(CCC(=O)N2CCOCC2)cc1 | 3.6% | -3.5 | -9.9% | 0.224µM* | -4.4 | 2.5%
CC1=NC(=O)C(N=Nc2cccc(O)c2)N1c1ccccc1 (centres undefined) | ? | 27.1* | -9.0% | -23.4% | 55.3* | -3.9%
O=C(COCc1cc(-c2ccc3c(c2)OCO3)on1)N1CCN(c2ccc(F)cc2)CC1 | -8.1% | -6.0 | -2.0% | -5.6% | -7.0 | 19.3%
CCN(c1ccccc1)S(=O)(=O)c1cc([N+](=O)[O-])ccc1N | 0.5% | 28.4* | -15.4% | -4.4% | 58.3* | -0.1%

Bioassay records as filed in PubChem BioAssay.
